Several values for one entry are separate records, joined by “and”; a condition that tells them apart may be missing. Identical values can stand only once. About 2,000 (36%) of roughly 5,500 compounds were called active. Roughly 18% stayed inconclusive and do not appear here. Rule as the data show it: active = normalized growth mostly below about 0.91 (no sharp cut-off); inconclusive = no clear call, values can overlap the other calls; inactive = mostly above about 0.92. The list shows a part of the results.
Assay: chemical genetic growth profiling, strain panel (AID 1159580);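 also: tested at 20 µM; growth read once vehicle control cultures reached saturation at 30 °C; 1 = growth at the plate median or of vehicle wells; lower values mean less growth of the strain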
Conditions: S. cerevisiae deletion strains, growth OD

Measured: normalized growth

CC1(C)C(=O)C=C[C@@]2(C)C1C[C@@H](O)[C@]1(C)C2CC[C@@]2(C)[C@H](c3ccoc3)OC(=O)[C@H]3O[C@]321 (stereo partly specified)
inactive: locus YAL021C, strain ccr4, hits give low values 0.988 | locus YAL026C, strain drs2, hits give low values 0.996 | locus YAL030W, strain snc1, hits give low values 0.995 | locus YBL061C, strain skt5, hits give low values 1 | locus YBR009C, strain hhf1, hits give low values 1 | locus YBR021W, strain FUR4, hits give low values 1 | locus YBR023C, strain chs3, hits give low values 1.01 | locus YBR171W, strain sec66, hits give low values 0.998 | locus YBR229C, strain ROT2, hits give low values 0.939 | locus YBR231C, strain swc5, hits give low values 1.01 | locus YBR279W, strain paf1, hits give low values 1 | locus YCL011C, strain gbp2, hits give low values 1.01 | locus YCL016C, strain dcc1, hits give low values 1 | locus YCL029C, strain bik1, hits give low values 0.969 | locus YCL061C, strain MRC1, hits give low values 0.998 | locus YCL069W, strain vba3, hits give low values 0.998 | locus YCR088W, strain abp1, hits give low values 0.999 | locus YDL005C, strain med2, hits give low values 0.999 | locus YDL035C, strain GPR1, hits give low values 0.956 | locus YDL040C, strain nat1, hits give low values 1 | locus YDL074C, strain BRE1, hits give low values 0.958 | locus YDL101C, strain DUN1, hits give low values 0.98 | locus YDL185W, strain tfp1, hits give low values 0.954 | locus YDL192W, strain arf1, hits give low values 0.979 | locus YDR001C, strain nth1, hits give low values 0.985 | locus YDR069C, strain doa4, hits give low values 1.01 | locus YDR101C, strain arx1, hits give low values 0.97 | locus YDR137W, strain rgp1, hits give low values 0.985 | locus YDR159W, strain sac3, hits give low values 1.01 | locus YDR162C, strain NBP2, hits give low values 0.949 | locus YDR195W, strain ref2 0.986 | locus YDR297W, strain sur2, hits give low values 1 | locus YDR318W, strain mcm21, hits give low values 0.972 | locus YDR334W, strain swr1, hits give low values 0.995 | locus YDR335W, strain msn5, hits give low values 0.996 | locus YDR388W, hits give low values 0.996 | locus YDR392W, strain spt3, hits give low values 1.01 | locus YDR502C, strain sam2, hits give low values 1 | locus YEL003W, strain gim4, hits give low values 1 | locus YEL037C, strain rad23, hits give low values 0.995 | locus YEL061C, strain CIN8 (second series), hits give low values 0.994 | locus YER015W, strain faa2, hits give low values 0.99 | locus YER016W, strain bim1, hits give low values 1 | locus YER110C, hits give low values 0.968 | locus YER111C, strain swi4, hits give low values 1 | locus YER155C, strain BEM2 (second series), hits give low values 1 | locus YER155C, strain BEM2, hits give low values 1.01 | locus YER167W, strain BCK2, hits give low values 0.973 | locus YFR010W, strain ubp6, hits give low values 0.984 | locus YGL078C, strain dbp3, hits give low values 0.992 | locus YGL086W, strain mad1, hits give low values 0.988 | locus YGL167C, strain pmr1, hits give low values 1.01 | locus YGL173C, strain kem1, hits give low values 1.01 | locus YGL227W, strain vid30, hits give low values 1.01 | locus YGL240W, strain doc1, hits give low values 1.01 | locus YGL248W, strain PDE1, hits give low values 0.961 | locus YGL253W, strain hxk2, hits give low values 1 | locus YGR135W, strain pre9, hits give low values 1.04 | locus YGR229C, strain SMI1, hits give low values 0.95 | locus YGR252W, strain gcn5, hits give low values 0.965 | locus YHR013C, strain ard1, hits give low values 1.01 | locus YHR027C, strain rpn1, hits give low values 0.986 | locus YHR030C, strain SLT2, hits give low values 0.966 | locus YHR079C, strain IRE1 (second series), hits give low values 0.99 | locus YHR079C, strain IRE1, hits give low values 0.936 | locus YHR094C, strain hxt1, hits give low values 0.978 | locus YHR129C, strain ARP1, hits give low values 0.987 | locus YHR142W, strain chs7, hits give low values 1.01 | locus YHR200W, strain rpn10, hits give low values 0.976 | locus YIL066C, strain RNR3, hits give low values 0.94 | locus YIL073C, strain SPO22, hits give low values 0.928 | locus YIL125W, strain kgd1, hits give low values 0.985 | locus YIR030C, strain dcg1, hits give low values 0.992 | locus YJL092W, strain hpr5, hits give low values 0.999 | locus YJL095W, strain BCK1 (second series), hits give low values 1 | locus YJL095W, strain BCK1, hits give low values 1.01 and 0.956 | locus YJL115W, strain asf1, hits give low values 0.997 | locus YJL129C, strain trk1, hits give low values 0.991 | locus YJL134W, strain LCB3, hits give low values 0.98 | locus YJL154C, strain vps35, hits give low values 0.992 | locus YJL164C, strain tpk1, hits give low values 1 | locus YJL166W, strain qcr8, hits give low values 1.01 | locus YJL168C, strain set2, hits give low values 0.998 | locus YJL187C, strain SWE1 (second series), hits give low values 1 | locus YJL187C, strain SWE1, hits give low values 1.02 | locus YJR043C, strain POL32, hits give low values 0.937

— PubChem BioAssay AID1159580 (chemical genetic matrix, 2015)
